# PMC7862700, “An all-to-all approach to the identification of sequence-specific readers for epigenetic DNA modifications on cytosine”
# Key:
# Experiment in all cases: DAPPL (digital affinity profiling via proximity ligation, sequencing); 10 mM Tris-HCl pH 7.5, 50 mM NaCl, 1 mM DTT, 4% glycerol, room temperature, 30 min; GST-TFs on glutathione beads, 16-mer random dsDNA library, 0.1% formaldehyde crosslink after washing; high values mean tight binding
# FLI1 = molecular target: T1, FLI1 (Homo sapiens, UniProt Q01543 1-452); details: protein: recombinant; tags: N-terminal GST; dsDNA, one strand shown
# T1 sequence: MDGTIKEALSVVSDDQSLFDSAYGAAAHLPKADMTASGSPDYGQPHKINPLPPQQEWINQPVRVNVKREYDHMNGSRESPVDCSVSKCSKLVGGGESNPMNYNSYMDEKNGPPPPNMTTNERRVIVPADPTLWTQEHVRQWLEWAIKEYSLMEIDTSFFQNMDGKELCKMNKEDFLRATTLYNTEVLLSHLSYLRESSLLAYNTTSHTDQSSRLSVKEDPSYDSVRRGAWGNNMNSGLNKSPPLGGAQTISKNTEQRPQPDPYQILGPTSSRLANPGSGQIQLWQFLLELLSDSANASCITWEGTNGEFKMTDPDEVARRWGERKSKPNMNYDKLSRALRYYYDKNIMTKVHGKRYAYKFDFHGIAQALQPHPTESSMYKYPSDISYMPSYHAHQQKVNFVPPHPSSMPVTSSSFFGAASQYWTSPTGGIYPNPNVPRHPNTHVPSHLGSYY
# Summary of the method: (§1)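 Human transcription factors carrying a GST fusion were produced in yeast, bound to glutathione beads, tagged with DNA barcodes and pooled together with a tag-only sample. Each pool was held with 200 nmole of a random double-stranded 16-mer DNA library in Tris/NaCl/DTT/glycerol buffer for 30 min at room temperature, then washed, crosslinked in 0.1% formaldehyde, proximity-ligated with BsaI/T4 ligase (1 h, 37 °C), PCR-amplified and sequenced on an Illumina NextSeq500. Binding signal is the read frequency of each hexamer for a given factor divided by its frequency in the tag-only sample.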
# ELK1 = molecular target: T2, ELK1 (Homo sapiens, UniProt P19419 1-428); details: protein: recombinant; tags: N-terminal GST; dsDNA, one strand shown
# T2 sequence: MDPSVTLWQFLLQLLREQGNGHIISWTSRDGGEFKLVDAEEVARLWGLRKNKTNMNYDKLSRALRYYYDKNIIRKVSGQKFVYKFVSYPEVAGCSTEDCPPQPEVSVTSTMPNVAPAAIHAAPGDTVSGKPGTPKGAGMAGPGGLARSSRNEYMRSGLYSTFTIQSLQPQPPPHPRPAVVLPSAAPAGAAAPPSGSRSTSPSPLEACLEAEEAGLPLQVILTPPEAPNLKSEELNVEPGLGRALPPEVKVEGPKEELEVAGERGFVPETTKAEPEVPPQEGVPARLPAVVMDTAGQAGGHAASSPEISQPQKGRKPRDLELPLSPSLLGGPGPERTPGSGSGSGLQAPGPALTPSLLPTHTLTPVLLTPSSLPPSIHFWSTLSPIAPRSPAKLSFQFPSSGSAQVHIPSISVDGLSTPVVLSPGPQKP
# Summary of the method: as §1
# GABPA = molecular target: T3, GABPA (Homo sapiens, UniProt Q06546 1-454); details: protein: recombinant; tags: N-terminal GST; dsDNA, one strand shown
# T3 sequence: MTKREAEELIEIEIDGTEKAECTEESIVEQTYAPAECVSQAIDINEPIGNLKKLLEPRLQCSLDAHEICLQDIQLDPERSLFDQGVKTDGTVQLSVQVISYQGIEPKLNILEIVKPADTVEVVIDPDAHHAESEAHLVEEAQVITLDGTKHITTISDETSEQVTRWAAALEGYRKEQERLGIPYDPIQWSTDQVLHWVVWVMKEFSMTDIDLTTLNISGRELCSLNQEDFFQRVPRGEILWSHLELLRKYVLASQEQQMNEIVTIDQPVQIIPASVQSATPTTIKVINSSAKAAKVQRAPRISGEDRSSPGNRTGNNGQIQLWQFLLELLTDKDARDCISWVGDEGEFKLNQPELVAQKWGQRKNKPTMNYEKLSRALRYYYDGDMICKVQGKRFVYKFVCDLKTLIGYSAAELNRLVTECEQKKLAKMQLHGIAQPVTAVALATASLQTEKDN
# Summary of the method: as §1
# ERG = molecular target: T4, ERG (Homo sapiens, UniProt P11308 1-479); details: protein: recombinant; tags: N-terminal GST; dsDNA, one strand shown
# T4 sequence: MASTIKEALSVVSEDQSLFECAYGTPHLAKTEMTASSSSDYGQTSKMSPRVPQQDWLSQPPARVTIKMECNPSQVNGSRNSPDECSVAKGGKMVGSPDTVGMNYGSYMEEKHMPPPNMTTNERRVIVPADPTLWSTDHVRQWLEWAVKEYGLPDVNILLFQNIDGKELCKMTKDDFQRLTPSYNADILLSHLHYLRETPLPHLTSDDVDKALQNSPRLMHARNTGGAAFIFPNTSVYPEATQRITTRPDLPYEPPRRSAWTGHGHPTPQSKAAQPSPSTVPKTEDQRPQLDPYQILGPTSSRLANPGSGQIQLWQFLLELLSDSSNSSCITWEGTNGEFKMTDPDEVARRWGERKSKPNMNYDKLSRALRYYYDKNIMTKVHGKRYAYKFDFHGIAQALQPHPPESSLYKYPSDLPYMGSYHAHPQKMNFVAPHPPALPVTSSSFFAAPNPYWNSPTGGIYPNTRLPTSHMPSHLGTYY
# Summary of the method: as §1
# ELF1 = ELF1 (Homo sapiens, UniProt P32519 1-619); details: protein: recombinant; tags: N-terminal GST; dsDNA, one strand shown
# Summary of the method: as §1
# EHF = molecular target: T5, EHF (Homo sapiens, UniProt Q9NZC4 1-300); details: protein: recombinant; tags: N-terminal GST; dsDNA, one strand shown
# T5 sequence: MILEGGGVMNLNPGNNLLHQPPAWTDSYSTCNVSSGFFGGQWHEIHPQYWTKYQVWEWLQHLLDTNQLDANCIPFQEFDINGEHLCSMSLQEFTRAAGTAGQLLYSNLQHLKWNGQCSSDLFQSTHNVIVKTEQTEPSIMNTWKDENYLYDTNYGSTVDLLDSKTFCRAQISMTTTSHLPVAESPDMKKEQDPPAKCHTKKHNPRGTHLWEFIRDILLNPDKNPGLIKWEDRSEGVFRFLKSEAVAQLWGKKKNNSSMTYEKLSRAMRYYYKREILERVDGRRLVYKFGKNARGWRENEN
# Summary of the method: as §1
# SPI1 = SPI1 (Homo sapiens, UniProt P17947 1-270); details: protein: recombinant; tags: N-terminal GST; dsDNA, one strand shown
# Summary of the method: as §1
# SPIB = SPIB (Homo sapiens, UniProt Q01892 1-262); details: protein: recombinant; tags: N-terminal GST; dsDNA, one strand shown
# Summary of the method: as §1
# ELK3 = molecular target: T6, ELK3 (Homo sapiens, UniProt P41970 1-407); details: protein: recombinant; tags: N-terminal GST; dsDNA, one strand shown
# T6 sequence: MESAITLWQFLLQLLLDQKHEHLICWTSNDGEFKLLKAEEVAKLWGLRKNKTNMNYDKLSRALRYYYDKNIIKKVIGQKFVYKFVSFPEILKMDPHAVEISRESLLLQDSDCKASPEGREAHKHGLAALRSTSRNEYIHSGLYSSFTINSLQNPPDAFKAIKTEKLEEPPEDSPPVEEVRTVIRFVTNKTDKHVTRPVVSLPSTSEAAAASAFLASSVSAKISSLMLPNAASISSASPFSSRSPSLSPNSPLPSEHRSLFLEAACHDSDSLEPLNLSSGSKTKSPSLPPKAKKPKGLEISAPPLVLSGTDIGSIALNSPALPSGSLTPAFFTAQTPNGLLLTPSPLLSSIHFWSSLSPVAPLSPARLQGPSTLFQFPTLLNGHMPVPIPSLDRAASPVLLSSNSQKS
# Summary of the method: as §1
# FEV = molecular target: T7, FEV (Homo sapiens, UniProt Q99581 1-238); details: protein: recombinant; tags: N-terminal GST; dsDNA, one strand shown
# T7 sequence: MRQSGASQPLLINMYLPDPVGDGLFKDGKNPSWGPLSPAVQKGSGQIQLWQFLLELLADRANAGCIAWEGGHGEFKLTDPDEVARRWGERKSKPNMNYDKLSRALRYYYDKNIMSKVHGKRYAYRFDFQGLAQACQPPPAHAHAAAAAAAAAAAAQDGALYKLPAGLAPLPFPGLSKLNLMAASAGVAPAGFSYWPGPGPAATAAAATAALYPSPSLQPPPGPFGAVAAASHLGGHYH
# Summary of the method: as §1
# ETV5 = ETV5 (Homo sapiens, UniProt P41161 1-510); details: protein: recombinant; tags: N-terminal GST; dsDNA, one strand shown
# Summary of the method: as §1
# HSF1 = HSF1 (Homo sapiens, UniProt Q00613 1-529); details: protein: recombinant; tags: N-terminal GST; chain copies: 3; dsDNA, one strand shown
# Summary of the method: as §1
# SPIC = molecular target: T8, SPIC (Homo sapiens, UniProt Q8N5J4 1-248); details: protein: recombinant; tags: N-terminal GST; dsDNA, one strand shown
# T8 sequence: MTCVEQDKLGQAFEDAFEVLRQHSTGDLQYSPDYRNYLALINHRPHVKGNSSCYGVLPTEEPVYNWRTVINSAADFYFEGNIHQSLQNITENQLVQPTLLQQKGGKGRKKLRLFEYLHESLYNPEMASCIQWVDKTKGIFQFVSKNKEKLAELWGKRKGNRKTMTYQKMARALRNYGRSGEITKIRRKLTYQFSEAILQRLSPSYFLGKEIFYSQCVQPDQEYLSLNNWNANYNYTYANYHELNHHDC
# Summary of the method: as §1
# ELF4 = ELF4 (Homo sapiens, UniProt Q99607 1-663); details: protein: recombinant; tags: N-terminal GST; dsDNA, one strand shown
# Summary of the method: as §1
# ELK4 = molecular target: T9, ELK4 (Homo sapiens, UniProt P28324-2 1-405); details: protein: recombinant; tags: N-terminal GST; dsDNA, one strand shown
# T9 sequence: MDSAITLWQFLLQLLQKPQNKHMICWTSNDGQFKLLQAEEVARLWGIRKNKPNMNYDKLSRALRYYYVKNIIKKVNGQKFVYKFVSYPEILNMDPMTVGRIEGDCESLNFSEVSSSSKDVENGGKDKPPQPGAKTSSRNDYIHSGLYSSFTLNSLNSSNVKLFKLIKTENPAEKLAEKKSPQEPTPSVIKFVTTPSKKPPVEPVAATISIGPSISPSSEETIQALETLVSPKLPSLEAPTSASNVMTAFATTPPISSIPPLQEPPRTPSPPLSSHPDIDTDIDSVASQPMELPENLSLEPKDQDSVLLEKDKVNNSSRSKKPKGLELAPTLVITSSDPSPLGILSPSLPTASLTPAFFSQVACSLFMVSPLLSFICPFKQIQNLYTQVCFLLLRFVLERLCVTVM
# Summary of the method: as §1
# ETV2 = molecular target: T10, ETV2 (Homo sapiens, UniProt O00321 1-342); details: protein: recombinant; tags: N-terminal GST; dsDNA, one strand shown
# T10 sequence: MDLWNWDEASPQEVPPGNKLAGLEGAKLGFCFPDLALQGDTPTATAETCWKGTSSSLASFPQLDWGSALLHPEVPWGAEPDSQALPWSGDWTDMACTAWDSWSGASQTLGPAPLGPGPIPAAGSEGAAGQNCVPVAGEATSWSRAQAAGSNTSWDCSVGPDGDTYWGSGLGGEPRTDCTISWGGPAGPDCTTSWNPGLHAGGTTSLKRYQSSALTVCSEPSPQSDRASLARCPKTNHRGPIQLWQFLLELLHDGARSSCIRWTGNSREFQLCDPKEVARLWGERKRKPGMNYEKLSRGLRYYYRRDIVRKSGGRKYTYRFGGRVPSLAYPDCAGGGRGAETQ
# Summary of the method: as §1
# CRX = CRX (Homo sapiens, UniProt O43186 1-299); details: protein: recombinant; tags: N-terminal GST; dsDNA, one strand shown
# Summary of the method: as §1
# ETV1 = ETV1 (Homo sapiens, UniProt P50549 1-477); details: protein: recombinant; tags: N-terminal GST; dsDNA, one strand shown
# Summary of the method: as §1
# Sequence of CRX (O43186 whole entry): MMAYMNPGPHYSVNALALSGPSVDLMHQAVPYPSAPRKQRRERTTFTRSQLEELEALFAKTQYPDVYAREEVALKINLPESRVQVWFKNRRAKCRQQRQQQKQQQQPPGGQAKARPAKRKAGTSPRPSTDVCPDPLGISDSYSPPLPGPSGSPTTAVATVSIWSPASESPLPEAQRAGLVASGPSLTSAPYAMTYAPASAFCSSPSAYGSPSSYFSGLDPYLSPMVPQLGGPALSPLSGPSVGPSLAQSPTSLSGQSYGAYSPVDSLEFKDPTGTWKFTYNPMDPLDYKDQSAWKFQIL
# Sequence of ETV5 (P41161 whole entry): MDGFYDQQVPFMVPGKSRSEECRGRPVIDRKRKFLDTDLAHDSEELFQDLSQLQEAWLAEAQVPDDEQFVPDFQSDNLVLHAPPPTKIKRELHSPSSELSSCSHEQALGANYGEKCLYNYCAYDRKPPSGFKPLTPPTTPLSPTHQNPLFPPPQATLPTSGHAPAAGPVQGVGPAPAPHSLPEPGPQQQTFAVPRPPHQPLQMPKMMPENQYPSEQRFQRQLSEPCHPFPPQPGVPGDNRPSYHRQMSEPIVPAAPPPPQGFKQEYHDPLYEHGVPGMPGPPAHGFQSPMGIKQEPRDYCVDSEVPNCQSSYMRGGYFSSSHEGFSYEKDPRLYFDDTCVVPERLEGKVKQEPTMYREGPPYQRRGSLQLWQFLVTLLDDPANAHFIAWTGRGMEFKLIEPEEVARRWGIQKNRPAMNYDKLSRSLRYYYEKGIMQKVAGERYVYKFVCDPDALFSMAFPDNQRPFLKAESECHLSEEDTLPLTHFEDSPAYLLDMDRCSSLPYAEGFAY
# Sequence of ELF1 (P32519 whole entry): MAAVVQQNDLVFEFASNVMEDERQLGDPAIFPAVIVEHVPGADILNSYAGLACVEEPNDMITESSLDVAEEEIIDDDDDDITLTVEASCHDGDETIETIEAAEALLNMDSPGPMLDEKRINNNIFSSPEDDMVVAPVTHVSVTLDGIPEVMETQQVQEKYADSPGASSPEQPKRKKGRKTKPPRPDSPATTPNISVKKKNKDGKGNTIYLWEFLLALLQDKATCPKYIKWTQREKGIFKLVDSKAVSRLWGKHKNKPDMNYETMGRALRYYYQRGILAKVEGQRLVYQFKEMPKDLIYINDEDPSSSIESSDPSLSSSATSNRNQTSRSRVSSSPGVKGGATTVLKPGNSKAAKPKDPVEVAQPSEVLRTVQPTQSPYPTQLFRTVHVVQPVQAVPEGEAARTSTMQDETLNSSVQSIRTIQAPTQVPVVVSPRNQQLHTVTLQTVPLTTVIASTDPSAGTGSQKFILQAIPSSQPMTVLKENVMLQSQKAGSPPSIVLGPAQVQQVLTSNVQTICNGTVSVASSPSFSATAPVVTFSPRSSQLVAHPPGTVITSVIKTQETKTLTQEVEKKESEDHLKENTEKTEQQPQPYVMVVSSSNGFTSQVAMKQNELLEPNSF
# Sequence of SPIB (Q01892 whole entry): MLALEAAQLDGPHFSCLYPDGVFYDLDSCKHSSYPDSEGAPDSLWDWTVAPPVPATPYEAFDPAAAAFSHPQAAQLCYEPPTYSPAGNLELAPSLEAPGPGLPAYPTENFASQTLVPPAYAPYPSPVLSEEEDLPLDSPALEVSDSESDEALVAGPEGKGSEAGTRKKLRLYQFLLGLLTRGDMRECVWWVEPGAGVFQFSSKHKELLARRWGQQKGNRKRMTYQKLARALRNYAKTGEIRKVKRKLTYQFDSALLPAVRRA
# Sequence of HSF1 (Q00613 whole entry): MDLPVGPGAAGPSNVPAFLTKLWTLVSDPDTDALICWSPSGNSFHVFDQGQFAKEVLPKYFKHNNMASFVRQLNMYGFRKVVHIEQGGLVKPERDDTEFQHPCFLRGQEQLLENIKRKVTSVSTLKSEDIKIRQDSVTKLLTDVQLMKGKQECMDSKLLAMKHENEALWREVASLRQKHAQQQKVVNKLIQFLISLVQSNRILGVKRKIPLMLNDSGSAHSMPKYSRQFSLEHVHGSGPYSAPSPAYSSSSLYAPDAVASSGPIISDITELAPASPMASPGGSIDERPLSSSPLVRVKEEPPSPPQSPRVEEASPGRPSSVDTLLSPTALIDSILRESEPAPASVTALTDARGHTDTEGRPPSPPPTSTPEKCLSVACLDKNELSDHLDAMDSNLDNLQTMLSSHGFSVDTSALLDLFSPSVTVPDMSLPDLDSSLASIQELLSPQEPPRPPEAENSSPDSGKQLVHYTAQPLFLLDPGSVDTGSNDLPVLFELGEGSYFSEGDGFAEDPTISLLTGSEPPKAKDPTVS
# Sequence of ETV1 (P50549 whole entry): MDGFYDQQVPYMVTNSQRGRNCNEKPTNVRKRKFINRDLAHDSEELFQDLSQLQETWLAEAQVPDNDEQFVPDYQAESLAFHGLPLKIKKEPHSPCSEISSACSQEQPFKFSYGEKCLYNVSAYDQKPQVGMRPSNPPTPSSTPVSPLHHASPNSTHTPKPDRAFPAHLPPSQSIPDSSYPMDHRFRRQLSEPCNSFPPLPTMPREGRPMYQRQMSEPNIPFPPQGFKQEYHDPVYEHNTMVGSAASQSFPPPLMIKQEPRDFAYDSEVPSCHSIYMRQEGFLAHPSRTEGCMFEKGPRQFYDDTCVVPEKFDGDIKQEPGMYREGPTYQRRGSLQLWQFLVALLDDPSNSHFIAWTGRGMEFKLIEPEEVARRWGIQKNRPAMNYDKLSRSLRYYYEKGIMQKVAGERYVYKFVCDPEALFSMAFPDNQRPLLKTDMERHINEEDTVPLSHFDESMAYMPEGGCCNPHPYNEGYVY
# Sequence of ELF4 (Q99607 whole entry): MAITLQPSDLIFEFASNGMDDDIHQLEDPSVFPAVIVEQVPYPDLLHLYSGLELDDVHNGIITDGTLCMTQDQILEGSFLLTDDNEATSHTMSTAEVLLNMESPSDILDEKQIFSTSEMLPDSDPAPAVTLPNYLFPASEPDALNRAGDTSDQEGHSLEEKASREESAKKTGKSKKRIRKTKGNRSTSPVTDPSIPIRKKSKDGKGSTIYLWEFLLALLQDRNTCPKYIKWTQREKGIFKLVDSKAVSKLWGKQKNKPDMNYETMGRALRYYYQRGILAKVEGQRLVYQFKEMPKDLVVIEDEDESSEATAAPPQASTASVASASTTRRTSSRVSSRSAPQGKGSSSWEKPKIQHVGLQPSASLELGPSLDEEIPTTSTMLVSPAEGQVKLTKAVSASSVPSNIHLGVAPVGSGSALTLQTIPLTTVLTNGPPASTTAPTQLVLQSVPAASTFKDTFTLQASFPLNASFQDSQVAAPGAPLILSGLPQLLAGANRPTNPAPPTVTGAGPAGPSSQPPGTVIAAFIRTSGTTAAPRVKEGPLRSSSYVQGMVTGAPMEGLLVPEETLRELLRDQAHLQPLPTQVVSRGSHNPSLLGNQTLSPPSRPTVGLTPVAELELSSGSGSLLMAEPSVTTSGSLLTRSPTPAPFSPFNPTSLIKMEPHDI
sequence,measurement,setting,value
GGCTAG,binding signal,FLI1,"1.07 fold enrichment (6-mer frequency, TF over GST control)"
same,binding signal,ELK1,"1.11 fold enrichment (6-mer frequency, TF over GST control)"
same,binding signal,GABPA,"1.1 fold enrichment (6-mer frequency, TF over GST control)"
same,binding signal,ERG,"1.1 fold enrichment (6-mer frequency, TF over GST control)"
same,binding signal,ELF1,"1.09 fold enrichment (6-mer frequency, TF over GST control)"
same,binding signal,EHF,"1.05 fold enrichment (6-mer frequency, TF over GST control)"
same,binding signal,SPI1,"1.08 fold enrichment (6-mer frequency, TF over GST control)"
same,binding signal,SPIB,"1.18 fold enrichment (6-mer frequency, TF over GST control)"
same,binding signal,ELK3,"1 fold enrichment (6-mer frequency, TF over GST control)"
same,binding signal,FEV,"1.08 fold enrichment (6-mer frequency, TF over GST control)"
same,binding signal,ETV5,"1.06 fold enrichment (6-mer frequency, TF over GST control)"
same,binding signal,HSF1,"1.18 fold enrichment (6-mer frequency, TF over GST control)"
same,binding signal,SPIC,"1.2 fold enrichment (6-mer frequency, TF over GST control)"
same,binding signal,ELF4,"1.1 fold enrichment (6-mer frequency, TF over GST control)"
same,binding signal,ELK4,"1.22 fold enrichment (6-mer frequency, TF over GST control)"
same,binding signal,ETV2,"1.15 fold enrichment (6-mer frequency, TF over GST control)"
same,binding signal,CRX,"1.05 fold enrichment (6-mer frequency, TF over GST control)"
same,binding signal,ETV1,"1.03 fold enrichment (6-mer frequency, TF over GST control)"
